# Assay results as given in publication PMC7862700, “An all-to-all approach to the identification of sequence-specific readers for epigenetic DNA modifications on cytosine”.
# Key:
# Test in all cases: DAPPL (digital affinity profiling via proximity ligation, sequencing); 10 mM Tris-HCl pH 7.5, 50 mM NaCl, 1 mM DTT, 4% glycerol, room temperature, 30 min; GST-TFs on glutathione beads, 16-mer random dsDNA library, 0.1% formaldehyde crosslink after washing; high values mean tight binding
# [1] = molecular target: T1, FLI1 (Homo sapiens, UniProt Q01543 1-452); conditions: protein: recombinant; tags: N-terminal GST; dsDNA, one strand shown
# T1 sequence: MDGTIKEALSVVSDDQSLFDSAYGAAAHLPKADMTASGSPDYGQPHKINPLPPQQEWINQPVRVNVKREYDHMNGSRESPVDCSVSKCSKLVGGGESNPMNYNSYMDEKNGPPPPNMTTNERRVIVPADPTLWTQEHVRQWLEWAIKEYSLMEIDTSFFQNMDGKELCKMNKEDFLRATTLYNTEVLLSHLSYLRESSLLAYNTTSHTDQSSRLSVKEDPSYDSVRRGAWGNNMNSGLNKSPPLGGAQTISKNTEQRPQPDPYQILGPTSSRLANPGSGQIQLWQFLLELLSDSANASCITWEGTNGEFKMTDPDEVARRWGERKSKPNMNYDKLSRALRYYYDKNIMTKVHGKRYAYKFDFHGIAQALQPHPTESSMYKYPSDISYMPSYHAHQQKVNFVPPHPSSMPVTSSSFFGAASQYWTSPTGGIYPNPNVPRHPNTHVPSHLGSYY
# In short: (§1)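 A tag-only sample was pooled with DNA-barcoded human transcription factors that had been expressed in yeast as GST fusions and captured on glutathione beads. The pools were incubated for 30 min at room temperature with 200 nmole of a random double-stranded 16-mer DNA library in Tris/NaCl/DTT/glycerol buffer, then washed, crosslinked with 0.1% formaldehyde, proximity-ligated (BsaI/T4 ligase, 1 h, 37 °C), PCR-amplified and sequenced on an Illumina NextSeq500. Binding signal is each hexamer's read frequency for a factor divided by its frequency for the tag-only sample.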
# [2] = molecular target: T2, ELK1 (Homo sapiens, UniProt P19419 1-428); conditions: protein: recombinant; tags: N-terminal GST; dsDNA, one strand shown
# T2 sequence: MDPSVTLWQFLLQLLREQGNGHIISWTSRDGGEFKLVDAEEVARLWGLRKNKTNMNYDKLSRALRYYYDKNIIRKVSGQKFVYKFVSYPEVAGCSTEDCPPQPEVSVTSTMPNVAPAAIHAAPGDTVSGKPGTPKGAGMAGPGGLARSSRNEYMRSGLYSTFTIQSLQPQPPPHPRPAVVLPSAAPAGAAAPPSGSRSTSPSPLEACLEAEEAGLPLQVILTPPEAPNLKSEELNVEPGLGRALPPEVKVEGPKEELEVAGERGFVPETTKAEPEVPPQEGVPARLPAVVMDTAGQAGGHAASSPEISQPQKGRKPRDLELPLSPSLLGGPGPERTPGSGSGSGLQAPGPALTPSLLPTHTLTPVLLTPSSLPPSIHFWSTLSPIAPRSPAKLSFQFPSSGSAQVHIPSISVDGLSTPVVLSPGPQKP
# In short: as §1
# [3] = molecular target: T3, GABPA (Homo sapiens, UniProt Q06546 1-454); conditions: protein: recombinant; tags: N-terminal GST; dsDNA, one strand shown
# T3 sequence: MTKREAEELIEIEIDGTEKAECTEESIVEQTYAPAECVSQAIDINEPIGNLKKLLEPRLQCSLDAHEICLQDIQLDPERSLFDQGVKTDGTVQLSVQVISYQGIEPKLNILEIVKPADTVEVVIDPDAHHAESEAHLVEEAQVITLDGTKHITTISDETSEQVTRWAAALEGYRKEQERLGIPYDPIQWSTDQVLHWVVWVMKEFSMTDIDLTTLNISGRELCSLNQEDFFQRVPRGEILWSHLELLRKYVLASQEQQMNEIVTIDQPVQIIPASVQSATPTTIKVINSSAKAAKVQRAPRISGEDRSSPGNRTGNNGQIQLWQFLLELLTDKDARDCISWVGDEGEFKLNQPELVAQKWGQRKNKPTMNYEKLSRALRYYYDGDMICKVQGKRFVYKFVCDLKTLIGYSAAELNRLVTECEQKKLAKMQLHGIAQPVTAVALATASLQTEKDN
# In short: as §1
# [4] = molecular target: T4, ERG (Homo sapiens, UniProt P11308 1-479); conditions: protein: recombinant; tags: N-terminal GST; dsDNA, one strand shown
# T4 sequence: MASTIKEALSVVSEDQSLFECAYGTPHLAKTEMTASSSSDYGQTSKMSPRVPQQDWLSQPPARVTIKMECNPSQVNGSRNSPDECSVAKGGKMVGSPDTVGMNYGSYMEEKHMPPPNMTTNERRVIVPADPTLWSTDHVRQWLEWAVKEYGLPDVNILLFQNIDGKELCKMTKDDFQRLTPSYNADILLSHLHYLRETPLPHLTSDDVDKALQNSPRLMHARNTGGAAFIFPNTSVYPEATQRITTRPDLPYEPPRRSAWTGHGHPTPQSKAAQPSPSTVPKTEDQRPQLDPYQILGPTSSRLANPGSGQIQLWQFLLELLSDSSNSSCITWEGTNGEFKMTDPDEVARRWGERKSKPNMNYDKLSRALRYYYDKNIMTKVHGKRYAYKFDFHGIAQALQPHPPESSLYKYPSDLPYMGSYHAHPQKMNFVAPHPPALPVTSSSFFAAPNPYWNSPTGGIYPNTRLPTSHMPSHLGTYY
# In short: as §1
# [5] = molecular target: ELF1 (Homo sapiens, UniProt P32519 1-619); conditions: protein: recombinant; tags: N-terminal GST; dsDNA, one strand shown
# Sequence of ELF1 (P32519 whole entry): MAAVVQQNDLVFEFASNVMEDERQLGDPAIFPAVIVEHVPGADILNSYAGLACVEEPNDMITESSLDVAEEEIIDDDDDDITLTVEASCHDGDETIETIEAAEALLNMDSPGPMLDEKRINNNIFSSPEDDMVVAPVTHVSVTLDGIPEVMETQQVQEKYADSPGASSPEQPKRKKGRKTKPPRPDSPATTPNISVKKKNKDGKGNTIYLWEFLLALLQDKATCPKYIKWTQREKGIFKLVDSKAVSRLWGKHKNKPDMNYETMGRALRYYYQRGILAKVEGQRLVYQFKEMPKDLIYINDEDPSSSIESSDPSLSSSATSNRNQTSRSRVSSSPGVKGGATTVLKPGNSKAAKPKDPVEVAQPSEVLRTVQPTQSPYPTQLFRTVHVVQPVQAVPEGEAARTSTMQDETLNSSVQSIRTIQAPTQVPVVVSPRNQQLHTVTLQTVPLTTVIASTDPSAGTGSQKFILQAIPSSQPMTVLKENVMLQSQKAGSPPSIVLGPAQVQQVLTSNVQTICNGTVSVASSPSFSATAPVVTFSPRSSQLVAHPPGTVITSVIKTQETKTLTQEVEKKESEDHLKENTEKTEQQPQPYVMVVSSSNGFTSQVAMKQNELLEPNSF
# In short: as §1
# [6] = molecular target: T5, EHF (Homo sapiens, UniProt Q9NZC4 1-300); conditions: protein: recombinant; tags: N-terminal GST; dsDNA, one strand shown
# T5 sequence: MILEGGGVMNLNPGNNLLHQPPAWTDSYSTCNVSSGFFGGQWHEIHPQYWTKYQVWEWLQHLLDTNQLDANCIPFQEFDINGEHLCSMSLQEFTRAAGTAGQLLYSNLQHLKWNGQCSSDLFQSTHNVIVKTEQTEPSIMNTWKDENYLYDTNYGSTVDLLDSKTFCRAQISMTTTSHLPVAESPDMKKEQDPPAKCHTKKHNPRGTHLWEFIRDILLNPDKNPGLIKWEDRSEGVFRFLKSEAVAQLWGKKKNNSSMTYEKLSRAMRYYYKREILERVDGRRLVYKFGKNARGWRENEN
# In short: as §1
# [7] = molecular target: SPI1 (Homo sapiens, UniProt P17947 1-270); conditions: protein: recombinant; tags: N-terminal GST; dsDNA, one strand shown
# In short: as §1
# [8] = molecular target: SPIB (Homo sapiens, UniProt Q01892 1-262); conditions: protein: recombinant; tags: N-terminal GST; dsDNA, one strand shown
# Sequence of SPIB (Q01892 whole entry): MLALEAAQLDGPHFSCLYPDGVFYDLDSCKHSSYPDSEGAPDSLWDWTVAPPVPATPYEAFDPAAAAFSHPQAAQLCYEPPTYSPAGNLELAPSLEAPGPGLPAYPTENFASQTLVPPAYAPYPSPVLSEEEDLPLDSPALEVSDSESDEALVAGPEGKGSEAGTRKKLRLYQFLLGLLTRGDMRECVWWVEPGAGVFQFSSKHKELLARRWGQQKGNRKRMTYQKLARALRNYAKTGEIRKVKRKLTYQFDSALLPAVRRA
# In short: as §1
# [9] = molecular target: T6, ELK3 (Homo sapiens, UniProt P41970 1-407); conditions: protein: recombinant; tags: N-terminal GST; dsDNA, one strand shown
# T6 sequence: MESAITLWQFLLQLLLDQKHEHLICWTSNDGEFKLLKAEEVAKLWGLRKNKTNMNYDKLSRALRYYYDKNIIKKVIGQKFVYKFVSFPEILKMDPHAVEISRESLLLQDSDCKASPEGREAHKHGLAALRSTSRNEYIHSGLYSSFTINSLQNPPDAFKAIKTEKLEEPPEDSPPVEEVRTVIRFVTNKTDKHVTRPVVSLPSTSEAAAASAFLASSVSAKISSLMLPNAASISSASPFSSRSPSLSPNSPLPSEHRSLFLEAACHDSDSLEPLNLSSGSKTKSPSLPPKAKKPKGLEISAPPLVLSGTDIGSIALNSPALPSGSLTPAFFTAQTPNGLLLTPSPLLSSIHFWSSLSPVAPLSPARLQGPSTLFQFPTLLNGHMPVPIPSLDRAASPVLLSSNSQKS
# In short: as §1
# [10] = molecular target: T7, FEV (Homo sapiens, UniProt Q99581 1-238); conditions: protein: recombinant; tags: N-terminal GST; dsDNA, one strand shown
# T7 sequence: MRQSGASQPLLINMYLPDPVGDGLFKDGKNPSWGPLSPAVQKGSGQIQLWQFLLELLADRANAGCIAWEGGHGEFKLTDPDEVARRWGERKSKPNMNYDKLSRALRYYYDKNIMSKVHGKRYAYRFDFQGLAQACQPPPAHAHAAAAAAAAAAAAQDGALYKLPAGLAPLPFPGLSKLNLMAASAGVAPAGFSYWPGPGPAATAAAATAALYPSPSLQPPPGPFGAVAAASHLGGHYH
# In short: as §1
# [11] = molecular target: ETV5 (Homo sapiens, UniProt P41161 1-510); conditions: protein: recombinant; tags: N-terminal GST; dsDNA, one strand shown
# Sequence of ETV5 (P41161 whole entry): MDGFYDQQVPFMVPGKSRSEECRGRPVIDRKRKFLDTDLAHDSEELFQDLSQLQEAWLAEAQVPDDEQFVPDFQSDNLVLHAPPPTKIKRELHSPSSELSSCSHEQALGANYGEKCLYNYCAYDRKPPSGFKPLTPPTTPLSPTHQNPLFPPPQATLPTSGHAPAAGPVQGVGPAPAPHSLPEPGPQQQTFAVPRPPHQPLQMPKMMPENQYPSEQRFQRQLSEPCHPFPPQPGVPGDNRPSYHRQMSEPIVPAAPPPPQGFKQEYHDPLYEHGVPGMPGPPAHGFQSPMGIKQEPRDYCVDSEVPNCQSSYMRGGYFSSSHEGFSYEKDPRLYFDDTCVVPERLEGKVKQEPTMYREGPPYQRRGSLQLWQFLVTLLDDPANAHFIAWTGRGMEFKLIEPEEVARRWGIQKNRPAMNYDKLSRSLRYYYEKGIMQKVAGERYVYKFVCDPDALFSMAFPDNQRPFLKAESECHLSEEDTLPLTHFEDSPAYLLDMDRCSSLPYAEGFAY
# In short: as §1
# [12] = molecular target: HSF1 (Homo sapiens, UniProt Q00613 1-529); conditions: protein: recombinant; tags: N-terminal GST; chain copies: 3; dsDNA, one strand shown
# Sequence of HSF1 (Q00613 whole entry): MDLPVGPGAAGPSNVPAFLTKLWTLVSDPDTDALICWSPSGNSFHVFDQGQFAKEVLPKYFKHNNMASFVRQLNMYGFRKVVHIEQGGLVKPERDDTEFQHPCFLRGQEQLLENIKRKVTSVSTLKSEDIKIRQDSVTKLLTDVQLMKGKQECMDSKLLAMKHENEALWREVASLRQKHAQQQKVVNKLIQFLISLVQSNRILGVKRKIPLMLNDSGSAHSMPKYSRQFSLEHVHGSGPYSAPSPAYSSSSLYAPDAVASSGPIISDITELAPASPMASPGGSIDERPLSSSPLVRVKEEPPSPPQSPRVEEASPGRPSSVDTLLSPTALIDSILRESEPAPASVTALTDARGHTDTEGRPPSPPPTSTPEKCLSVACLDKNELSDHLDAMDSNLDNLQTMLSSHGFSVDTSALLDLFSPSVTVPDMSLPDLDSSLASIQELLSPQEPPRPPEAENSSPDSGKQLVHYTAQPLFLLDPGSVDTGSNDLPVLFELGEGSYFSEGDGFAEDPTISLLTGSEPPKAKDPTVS
# In short: as §1
# [13] = molecular target: T8, SPIC (Homo sapiens, UniProt Q8N5J4 1-248); conditions: protein: recombinant; tags: N-terminal GST; dsDNA, one strand shown
# T8 sequence: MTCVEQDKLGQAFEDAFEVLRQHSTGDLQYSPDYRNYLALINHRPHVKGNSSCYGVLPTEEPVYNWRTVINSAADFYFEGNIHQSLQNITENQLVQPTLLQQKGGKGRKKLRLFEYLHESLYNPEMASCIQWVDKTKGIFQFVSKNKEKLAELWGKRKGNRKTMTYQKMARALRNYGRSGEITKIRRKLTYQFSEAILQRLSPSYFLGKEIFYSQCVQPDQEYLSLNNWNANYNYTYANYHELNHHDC
# In short: as §1
# [14] = molecular target: ELF4 (Homo sapiens, UniProt Q99607 1-663); conditions: protein: recombinant; tags: N-terminal GST; dsDNA, one strand shown
# Sequence of ELF4 (Q99607 whole entry): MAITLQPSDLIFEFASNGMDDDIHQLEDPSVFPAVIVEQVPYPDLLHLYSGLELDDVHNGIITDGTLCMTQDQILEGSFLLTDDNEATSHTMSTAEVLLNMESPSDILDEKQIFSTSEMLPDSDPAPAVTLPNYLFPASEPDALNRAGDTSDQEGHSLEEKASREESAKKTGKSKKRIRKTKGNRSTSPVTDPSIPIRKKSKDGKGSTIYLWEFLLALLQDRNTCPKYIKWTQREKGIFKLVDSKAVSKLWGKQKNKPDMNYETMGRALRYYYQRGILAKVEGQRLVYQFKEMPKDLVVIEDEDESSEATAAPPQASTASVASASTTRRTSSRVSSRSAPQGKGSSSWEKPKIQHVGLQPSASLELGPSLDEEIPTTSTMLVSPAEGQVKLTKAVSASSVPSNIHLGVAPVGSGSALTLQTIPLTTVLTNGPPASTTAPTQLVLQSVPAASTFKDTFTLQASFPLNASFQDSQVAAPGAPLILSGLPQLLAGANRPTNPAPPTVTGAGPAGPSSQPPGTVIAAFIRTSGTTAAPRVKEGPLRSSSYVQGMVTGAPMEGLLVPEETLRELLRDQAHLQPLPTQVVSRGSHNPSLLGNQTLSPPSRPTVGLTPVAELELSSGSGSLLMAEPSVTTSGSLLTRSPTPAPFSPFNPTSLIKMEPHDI
# In short: as §1
# [15] = molecular target: T9, ELK4 (Homo sapiens, UniProt P28324-2 1-405); conditions: protein: recombinant; tags: N-terminal GST; dsDNA, one strand shown
# T9 sequence: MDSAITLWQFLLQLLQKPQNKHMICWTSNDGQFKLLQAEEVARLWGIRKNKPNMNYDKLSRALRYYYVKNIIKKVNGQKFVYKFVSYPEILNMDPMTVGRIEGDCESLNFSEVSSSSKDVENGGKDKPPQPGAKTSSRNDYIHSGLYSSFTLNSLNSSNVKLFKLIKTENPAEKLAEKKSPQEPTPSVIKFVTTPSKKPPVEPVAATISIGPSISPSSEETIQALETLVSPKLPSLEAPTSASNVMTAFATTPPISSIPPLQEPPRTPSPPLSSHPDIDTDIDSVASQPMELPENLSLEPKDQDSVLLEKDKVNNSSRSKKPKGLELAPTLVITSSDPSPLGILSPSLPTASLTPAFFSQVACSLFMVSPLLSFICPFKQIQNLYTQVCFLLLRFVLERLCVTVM
# In short: as §1
# [16] = molecular target: T10, ETV2 (Homo sapiens, UniProt O00321 1-342); conditions: protein: recombinant; tags: N-terminal GST; dsDNA, one strand shown
# T10 sequence: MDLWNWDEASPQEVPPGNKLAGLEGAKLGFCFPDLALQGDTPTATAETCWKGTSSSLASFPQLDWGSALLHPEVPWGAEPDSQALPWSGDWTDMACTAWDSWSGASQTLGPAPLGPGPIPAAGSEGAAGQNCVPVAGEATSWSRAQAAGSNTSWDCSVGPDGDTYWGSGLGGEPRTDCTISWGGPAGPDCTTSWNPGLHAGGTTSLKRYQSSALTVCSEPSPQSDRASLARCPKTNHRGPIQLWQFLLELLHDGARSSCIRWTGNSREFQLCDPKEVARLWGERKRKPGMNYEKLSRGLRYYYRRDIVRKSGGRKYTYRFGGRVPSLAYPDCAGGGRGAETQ
# In short: as §1
# [17] = molecular target: T11, ELF3 (Homo sapiens, UniProt P78545 1-371); conditions: protein: recombinant; tags: N-terminal GST; dsDNA, one strand shown
# T11 sequence: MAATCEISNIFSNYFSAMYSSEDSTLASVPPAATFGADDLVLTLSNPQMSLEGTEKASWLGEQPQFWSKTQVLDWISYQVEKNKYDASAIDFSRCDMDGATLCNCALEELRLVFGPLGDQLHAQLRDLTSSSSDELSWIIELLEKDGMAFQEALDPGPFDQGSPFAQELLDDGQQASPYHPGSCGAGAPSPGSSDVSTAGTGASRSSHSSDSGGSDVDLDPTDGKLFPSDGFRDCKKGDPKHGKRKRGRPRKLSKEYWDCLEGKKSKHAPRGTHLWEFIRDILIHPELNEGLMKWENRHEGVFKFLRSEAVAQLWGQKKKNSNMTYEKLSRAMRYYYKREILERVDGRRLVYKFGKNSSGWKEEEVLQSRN
# In short: as §1
# [18] = molecular target: CRX (Homo sapiens, UniProt O43186 1-299); conditions: protein: recombinant; tags: N-terminal GST; dsDNA, one strand shown
# Sequence of CRX (O43186 whole entry): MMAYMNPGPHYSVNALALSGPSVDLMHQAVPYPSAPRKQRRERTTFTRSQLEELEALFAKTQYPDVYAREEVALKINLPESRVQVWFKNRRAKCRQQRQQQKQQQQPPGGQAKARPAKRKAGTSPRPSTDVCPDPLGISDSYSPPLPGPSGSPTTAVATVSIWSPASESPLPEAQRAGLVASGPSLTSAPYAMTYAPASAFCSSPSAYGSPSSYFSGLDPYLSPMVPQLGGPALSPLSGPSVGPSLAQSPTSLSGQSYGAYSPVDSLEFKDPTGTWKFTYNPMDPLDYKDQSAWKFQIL
# In short: as §1
# [19] = molecular target: ETV1 (Homo sapiens, UniProt P50549 1-477); conditions: protein: recombinant; tags: N-terminal GST; dsDNA, one strand shown
# Sequence of ETV1 (P50549 whole entry): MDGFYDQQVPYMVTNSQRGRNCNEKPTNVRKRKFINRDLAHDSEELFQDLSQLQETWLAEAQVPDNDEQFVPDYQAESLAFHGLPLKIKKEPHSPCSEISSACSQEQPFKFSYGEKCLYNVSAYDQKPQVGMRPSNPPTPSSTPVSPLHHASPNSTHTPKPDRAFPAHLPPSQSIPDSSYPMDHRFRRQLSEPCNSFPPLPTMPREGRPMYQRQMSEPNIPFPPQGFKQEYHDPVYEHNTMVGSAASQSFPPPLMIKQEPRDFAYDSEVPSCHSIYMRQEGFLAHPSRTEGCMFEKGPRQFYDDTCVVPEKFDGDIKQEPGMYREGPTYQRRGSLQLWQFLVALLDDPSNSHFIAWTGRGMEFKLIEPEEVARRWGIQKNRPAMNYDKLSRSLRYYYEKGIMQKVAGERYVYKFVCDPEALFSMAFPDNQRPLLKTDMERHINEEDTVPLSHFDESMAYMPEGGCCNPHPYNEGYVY
# In short: as §1
sequence,measurement,setting,value
CCTCAG,binding signal,[1],"1.17 fold enrichment (6-mer frequency, TF over GST control)"
same,binding signal,[2],"1.23 fold enrichment (6-mer frequency, TF over GST control)"
same,binding signal,[3],"1.35 fold enrichment (6-mer frequency, TF over GST control)"
same,binding signal,[4],"1.21 fold enrichment (6-mer frequency, TF over GST control)"
same,binding signal,[5],"1.27 fold enrichment (6-mer frequency, TF over GST control)"
same,binding signal,[6],"1.17 fold enrichment (6-mer frequency, TF over GST control)"
same,binding signal,[7],"1.17 fold enrichment (6-mer frequency, TF over GST control)"
same,binding signal,[8],"1.35 fold enrichment (6-mer frequency, TF over GST control)"
same,binding signal,[9],"1.24 fold enrichment (6-mer frequency, TF over GST control)"
same,binding signal,[10],"1.21 fold enrichment (6-mer frequency, TF over GST control)"
same,binding signal,[11],"1.12 fold enrichment (6-mer frequency, TF over GST control)"
same,binding signal,[12],"1.07 fold enrichment (6-mer frequency, TF over GST control)"
same,binding signal,[13],"1.17 fold enrichment (6-mer frequency, TF over GST control)"
same,binding signal,[14],"1.3 fold enrichment (6-mer frequency, TF over GST control)"
same,binding signal,[15],"1.4 fold enrichment (6-mer frequency, TF over GST control)"
same,binding signal,[16],"1.37 fold enrichment (6-mer frequency, TF over GST control)"
same,binding signal,[17],"1.35 fold enrichment (6-mer frequency, TF over GST control)"
same,binding signal,[18],"1.15 fold enrichment (6-mer frequency, TF over GST control)"
same,binding signal,[19],"1.13 fold enrichment (6-mer frequency, TF over GST control)"
